The results in this text go back to the GenesisPotency data set.

Screen size: about 290,000 compounds; about 3,000 (1%) were called active. Cut-off read from the data, not from the text of the source: active = inhibition mostly above about 36% (no sharp cut-off); inactive = mostly below about 34%. This excerpt belongs to a sample that is enriched for actives.

The target of this assay is T1, Nucleotide-binding oligomerization domain-containing protein 1, Homo sapiens (UniProt Q9Y239).
T1 sequence (whole entry): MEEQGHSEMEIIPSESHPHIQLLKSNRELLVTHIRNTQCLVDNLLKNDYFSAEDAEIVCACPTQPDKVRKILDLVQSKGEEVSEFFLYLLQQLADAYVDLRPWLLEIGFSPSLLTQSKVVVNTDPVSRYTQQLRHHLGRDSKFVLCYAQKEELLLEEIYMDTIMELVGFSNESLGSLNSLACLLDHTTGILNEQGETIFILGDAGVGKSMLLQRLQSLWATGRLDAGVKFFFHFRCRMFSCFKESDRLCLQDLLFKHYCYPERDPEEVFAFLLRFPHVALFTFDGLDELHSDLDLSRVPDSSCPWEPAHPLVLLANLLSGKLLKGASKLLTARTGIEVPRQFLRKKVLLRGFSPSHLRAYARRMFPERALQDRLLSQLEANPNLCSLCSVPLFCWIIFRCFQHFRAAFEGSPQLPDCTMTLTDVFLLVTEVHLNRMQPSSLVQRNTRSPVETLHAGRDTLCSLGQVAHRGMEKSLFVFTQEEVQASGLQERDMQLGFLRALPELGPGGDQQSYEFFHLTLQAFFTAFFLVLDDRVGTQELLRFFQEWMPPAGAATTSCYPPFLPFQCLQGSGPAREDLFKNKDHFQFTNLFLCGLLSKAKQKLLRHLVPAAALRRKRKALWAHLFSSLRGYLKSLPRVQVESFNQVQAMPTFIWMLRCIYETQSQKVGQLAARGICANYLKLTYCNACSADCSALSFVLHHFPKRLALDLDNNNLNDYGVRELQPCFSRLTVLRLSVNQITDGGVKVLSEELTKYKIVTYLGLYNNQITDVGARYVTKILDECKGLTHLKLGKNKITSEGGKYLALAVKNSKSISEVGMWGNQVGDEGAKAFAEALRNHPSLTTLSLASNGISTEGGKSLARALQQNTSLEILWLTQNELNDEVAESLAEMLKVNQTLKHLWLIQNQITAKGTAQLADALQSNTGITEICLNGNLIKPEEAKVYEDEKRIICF
Nature of the assay: NOD1 signaling inhibitors, primary screen, cell-based, luminescence, uHTS (AID 1578).
Turning to `CC[C@H]1CN2CCc3cc(OC)c(OC)cc3[C@@H]2C[C@@H]1C[C@H]1NCCc2cc(OC)c(OC)cc21.Cl`, the outcome was active.

As to `O=C(NC(=S)N1CCN(c2ccc(C(F)(F)F)cc2[N+](=O)[O-])CC1)c1cccs1`, the outcome was active.

With `O=C(NC(=S)N1CCN(c2ccc(Cl)cc2[N+](=O)[O-])CC1)c1cccs1`, the call was active.

As to `O=C(c1ccc2c(c1)CCN2S(=O)(=O)c1ccccc1)N1CCN(c2ccc(F)cc2)CC1`, the call was active.

Take `COc1ccc(C2CC(c3cccs3)=NN2C(=O)CCl)cc1OC` (stereo unspecified): the compound was called active.

With `COc1cc(C2CC(c3cccs3)=NN2C(=O)CCl)ccc1OC(F)F` (stereo unspecified), the compound was classed as active.

With `O=C(COc1ccc(C(=O)c2ccccc2)cc1)Nc1cccnc1`, the outcome was active.

For `Cc1ccc(-n2ncc(Br)c(Br)c2=O)cc1`, the compound was classed as active.

As to `COc1cc(OC)nc(-n2ncc(Br)c(Br)c2=O)n1`, the compound was classed as active.

Turning to `O=S(=O)(/C(=C/c1ccc(C(F)(F)F)cc1)c1nc2ccccc2[nH]1)c1ccccc1`, the call was active.

Regarding `CC(C)c1ccc(/C=C(\c2nc3ccccc3[nH]2)S(=O)(=O)c2ccccc2)cc1`, the compound was called active.

Turning to `Cc1cccc(/C=C(\c2nc3ccccc3[nH]2)S(=O)(=O)c2ccccc2)c1`, the call was active.

Turning to `N=C1SC(c2ccccc2)C(=O)N1c1ncc(Cc2ccccc2Cl)s1` (stereo unspecified), the call was active.

Regarding `N=C1SC(c2ccccc2)C(=O)N1c1ncc(Cc2ccccc2)s1` (stereo unspecified), the compound was classed as active.

As to `Cc1ccc(Cc2cnc(N3C(=N)SC(c4ccccc4)C3=O)s2)cc1` (stereo unspecified), the result was active.

Regarding `CCOc1ccc2nc(SCc3ccc(CC(=O)O)cc3)c(C#N)cc2c1`, the compound was called active.

Regarding `Cc1nc2ccc(NS(=O)(=O)c3c(C)c(C)cc(C)c3C)cc2s1`, the outcome was active.

For the compound `Cc1nc2ccc(NS(=O)(=O)c3ccc4c(c3)OCCO4)cc2s1`, the compound was called active.

As to `CSc1nc2ccc(NS(=O)(=O)c3ccc4c(c3)OCCO4)cc2s1`, the outcome was active.

Take `O=C(CCl)Nc1cc(SCC(O)CO)cc([N+](=O)[O-])c1` (stereo unspecified): the result was active.

As to `COc1ccccc1-c1cc(C(F)(F)F)nc(S(=O)(=O)CCCC(=O)N2CCCCC2C)n1` (stereo unspecified), the compound was called active.

For `CCCOc1cccc(-c2cc(C(=O)N/N=C/c3ccccn3)c3ccccc3n2)c1`, the compound was classed as active.

In the case of `O=C(Nc1ccccc1C(=O)O)c1cc(S(=O)(=O)N2CCCCC2)c(Cl)cc1Cl`, the compound was classed as active.

Turning to `Cc1ccc(-n2[nH]c(C)c(/C=N/Nc3ccc([N+](=O)[O-])cc3[N+](=O)[O-])c2=O)cc1C`, the compound was classed as active.

As to `O=C(COc1ccc(Br)cc1)Nc1ccc(Cc2ccncc2)cc1`, the call was active.

As to `CN(CC1CCCO1)S(=O)(=O)c1ccc(C(=O)Nc2nc3cc4c(cc3s2)OCO4)cc1` (stereo unspecified), the call was active.

`Cc1ccc(CS(=O)(=O)c2ccc(C(=O)N3CCN(c4ccccn4)CC3)cc2[N+](=O)[O-])cc1`: the compound was classed as active.

Turning to `CCc1ccc(-c2nc(CSCC(=O)N3CCN(c4ccccn4)CC3)c(C)o2)cc1`, the compound was classed as active.

On to `Cc1c(C(=O)Nc2nonc2-c2ccc(F)cc2)oc2ccc(F)cc12`, for which the call was active.

Turning to `Cn1c(=O)[nH]c(=O)c2c1nc(N1CCC(Cc3ccccc3)CC1)n2Cc1ccccc1`, the compound was called active.

For `CC(=O)c1c(O)c(C)c(O)c2c1OC1=CC(=O)C(C(C)=O)C(=O)[C@@]12C` (stereo partly specified), the compound was called active.

In the case of `CC1=C(C(=O)OCc2ccc3c(c2)OCO3)C(c2ccc(O)c([N+](=O)[O-])c2)NC(=O)N1` (stereo unspecified), the compound was called active.

In the case of `CC(=O)c1c(C)[nH]c(C(=O)COC(=O)c2cccc(S(=O)(=O)N(C)c3ccccc3)c2)c1C`, the compound was called active.

In the case of `CCn1c(=O)c2c(cnn2C)c2ccccc21`, the result was active.

With `CC1CCCCN1S(=O)(=O)c1ccc(C(=O)Nc2nnc(-c3ccccc3Cl)o2)cc1` (stereo unspecified), the call was active.

For the compound `COc1ccc(-c2cc(=O)oc3cc(OC(=O)C4CCCCC4)c(Cl)cc23)cc1`, the result was active.

With `CC1=CC(C)(C)Nc2ccc(OC(=O)CN3C(=O)CCC3=O)cc21`, the call was active.

Regarding `Cc1ccc(-n2nc3c(=O)n(C(C)C(=O)NCCCc4ccccc4)nc(C)c3c2C)cc1` (stereo unspecified), the call was active.

As to `CC1Cc2ccccc2N1C(=S)NC(=O)c1cccc(Br)c1` (stereo unspecified), the outcome was active.

Consider `Cc1ccc(Nc2cc(C)nn2-c2nc(C)cc(=O)[nH]2)cc1`, for which the result was active.

For the compound `C/C(=N\NC(=O)c1ccccc1Cl)c1ccccn1`, the outcome was active.

Regarding `O=C(Nc1nnc(-c2ccc(F)cc2)o1)c1cccc([N+](=O)[O-])c1`, the compound was classed as active.

Turning to `O=C(Nc1ccc(S(=O)(=O)N2CCCCC2)cc1)c1ccc(CN2CCOCC2)cc1`, the call was active.

`Cc1ccc(-n2nc3c(=O)n(CC(=O)NC(C)CCc4ccccc4)nc(C)c3c2C)cc1` (stereo unspecified): the call was active.

Take `O=C1CSc2ccc(C(=O)Nc3cccc(S(=O)(=O)Nc4ccc(Br)cc4)c3)cc2N1`: the call was active.

For the compound `COc1ccc(-c2csc3ncnc(NCCN4CCOCC4)c23)cc1`, the outcome was active.

In the case of `C/C(=N\NC(=O)c1ccc(Cl)c(Cl)c1)c1ccccn1`, the result was active.

`CCOC(=O)c1sc(NC(=O)CSc2n[nH]c(-c3ccccc3)n2)c(C#N)c1C`: the call was active.

On to `O=S1(=O)Nc2c(ccc3cccnc23)-c2ccccc21`, for which the compound was called active.

Take `O=C(Nc1ccccc1C(=O)O)c1cc(S(=O)(=O)Nc2ccccc2)ccc1Cl`: the compound was classed as active.

For the compound `CC(=O)c1ccc(N2CCN(S(=O)(=O)c3ccc4c(c3)CC(C)N4C(C)=O)CC2)cc1` (stereo unspecified), the compound was classed as active.

In the case of `Cn1c2c(c(=O)n(C)c1=O)C(C(F)(F)F)(C(F)(F)F)N=C(c1ccc(Cl)cc1)N2`, the outcome was active.

In the case of `C=C(C)C(=O)O[C@H]1C/C(C)=C\C(=O)/C=C(\C)[C@H](O)[C@@H]2OC(=O)C(=C)[C@@H]21`, the call was active.

`CC(=O)N1CC(C)Sc2ccc(S(=O)(=O)NCCc3ccc(C)cc3)cc21` (stereo unspecified): the compound was classed as active.

In the case of `COc1ccc2cc3c(N)nn(C(=O)Cc4ccccc4OC)c3nc2c1`, the outcome was active.

With `Cc1cc(Nc2cccc([N+](=O)[O-])c2)n2c(nc3ccccc32)c1C#N`, the compound was called active.

As to `CC(=O)Oc1c(C)cc(Cl)cc1C(=O)Nc1ccc([N+](=O)[O-])cc1Cl`, the outcome was active.

On to `O=C(NC(NC(=S)Nc1ccc(Cl)cc1Cl)C(Cl)(Cl)Cl)c1cccc([N+](=O)[O-])c1` (stereo unspecified), for which the outcome was active.

As to `O=C(Nc1nnc(-c2cccs2)o1)c1cccc(Oc2ccccc2)c1`, the result was active.

Take `COc1ccc(NC(=O)/C(Cl)=C(/Cl)S(=O)(=O)Cc2ccccc2)cn1`: the result was active.

As for `O=C(OCn1ncc(Cl)c(Cl)c1=O)c1ccccc1Cl`, the result was active.

For the compound `N#CC(C#N)=C(Nc1ccc(F)cc1)SCc1cccc(F)c1`, the call was active.

With `COc1ccc(-c2csc3ncnc(NCCCO)c23)cc1`, the compound was called active.

Consider `O=C(CN1C(=O)c2ccccc2S1(=O)=O)c1ccc2c(c1)OCCCO2`, for which the outcome was active.

Turning to `Cc1cccc(-n2c(SCC(=O)N3CCC(C(=O)O)CC3)nc3ccccc3c2=O)c1C`, the call was active.

For the compound `COc1ccc2cc3c(N)nn(C(=O)c4ccccc4[N+](=O)[O-])c3nc2c1`, the compound was called active.
